Screening data: PubChem BioAssay, National Center for Advancing Translational Sciences (NCATS)
In the library only some 12% were active in any assay of this set; here they are far more common.
LASV entry inh: qHTS for Inhibitors of binding or entry into cells for Lassa Virus. AID 540256, 2011. actives 1.2% (n = 300,000). Potency, µM (titrated, usually from 37.9 µM), inactives show at the top dose activity change, negative = inhibition, hits mostly inhibitors. Lassa virus pseudotype entry inhibition, cell reporter; calls by dose curve; tested in HEK293 cells; also: potency is read from the fitted curve at half-maximal effect; % is scaled to controls: 0 for no effect and ±100 for the full control effect; nearly all actives have a fitted effect of over 50% in size
Cycloheximide cs: Cycloheximide Counterscreen for Small Molecule Inhibitors of Shiga Toxin; actives 12% (n = 300,000); max response, %; AID 2314, 2010; cell reporter, cycloheximide protein synthesis inhibition counterscreen; in the data active = max response mostly above about 13%, no sharp cut-off; inactive = mostly below about 14%; also: read at 38.3 µM for the half of the compounds with a filed dose; 0% is about no effect
MARV entry inh: qHTS for inhibitors of binding or entry into cells for Marburg Virus; actives 1.8% (n = 300,000); Potency, µM (doses to about 37.8 µM), inactives show at the highest dose activity change, negative = inhibition, hits mostly inhibitors; Marburg virus pseudotyped entry inhibition, cell reporter; calls by dose curve; tested in HEK293 cells; also: potency is read from the fitted curve at half-maximal effect; % is scaled to controls: 0 for no effect and ±100 for the full control effect
Shiga inhibitor: A qHTS for Small Molecule Inhibitors of Shiga Toxin | Vero cells, Shiga toxin protein synthesis inhibition reporter | inhibition, % at 38.7 µM | actives 9.2% (n = 290,000); in the data active = inhibition mostly above about 28%, no sharp cut-off; inactive = mostly below about 43%; also: 0% is about no effect
The depositor's hits bear a star; u = inconclusive; x = not tested or not shown; + = active, no number; ! = not active in a repeat; [ ] = dose if it differs, or a comment.

SMILES	LASV entry inh	Cycloheximide cs	MARV entry inh	Shiga inhibitor
Cc1ccc(N/C(SCc2ccccc2C)=C(/C#N)C(=O)NCc2ccco2)cc1C	u	16	u	11
COc1cccc2cc(C(=O)Nc3ccc(C)cc3)c(=O)oc12	1%[46.1 µM]	x	x	x
CN(C)c1ccc(/C=C(\C#N)c2ccccn2)cc1	1.4µM*	-5	1.2µM*	-15
COc1ccc(C)cc1NC(=O)Nc1cccc(OCc2cc(=O)n3ccc(C)cc3n2)c1	21%[46.1 µM]	x	x	x
N#CCCN(CCC#N)C(=O)C1c2ccccc2Oc2ccccc21	9%[46.1 µM]	0	u	x
Cc1nc2ccccn2c1C(=O)NC1CCCC1	11%	2	u	-7
COc1ccccc1CNC(=O)Nc1cccs1	0%	19*	3%	63
Cc1ccc(NC(=O)C(=O)NCCCN2CCCC2=O)cc1	u	x	-27%	x
O=C(Cn1ccn(-c2ccc(F)c(F)c2)c(=O)c1=O)Nc1ccccc1F	9%[46.1 µM]	x	x	x
O=S(=O)(NC1CCCCC1N1CCN(c2ccc(F)cc2)CC1)c1ccccc1 (stereo not given)	x	-2	x	-6
O=C(CN1C(=O)c2ccccc2C1=O)NCc1ccccn1	2%	1	2%[46.1 µM]	25
Nn1c(SCc2ccccc2F)nnc1-c1ccncc1	-1%	32*	19%	80*
COC(=O)c1cc(Sc2cccc(Cl)c2Cl)ccn1	-16%	-1	10%	-8
O=C(N/N=C/C=C/c1ccccc1)c1cc(C2CC2)[nH]n1	1%	1	u	24
O=c1c2c3c(sc2nc2n1N=C(c1cccs1)CS2)CCCC3	u	19*	-2%	73*
Cc1cc(C(=O)COC(=O)c2cccc(NS(C)(=O)=O)c2)c(C)n1CC1CCCO1 (stereo not given)	10µM*	x	5.6µM*	x
O=C(Nc1ccccc1-c1ccccc1)c1cccc([N+](=O)[O-])c1	10%	31*	u	122*
COc1cccc2c(N/N=C/c3ccc(O)c(O)c3)cc(C)nc12	-4%[46.1 µM]	22*	9%[46.1 µM]	53*
Cc1ccc2nsnc2c1S(=O)(=O)N(Cc1ccco1)Cc1cc2cccc(C)c2[nH]c1=O	u	-1	-22%	-10
Cc1nc(N)sc1N=Nc1ccc(Br)cc1	u	65*	u	127*
Cc1ccccc1Nc1nc(N)c2ccccc2n1	x	21*	x	52*
CN(C)C(=O)n1nnnc1Cc1ccc(-c2ccccc2)cc1	x	14	x	-2
COc1cccc(-c2nc(CS(=O)CC(=O)N3CCN(c4cccc(C(F)(F)F)c4)CC3)c(C)o2)c1 (stereo not given)	-22%[46.1 µM]	x	x	x
Cc1ccc2nc(-c3ccc(NC(=O)CN4C(=O)NC(C)(c5ccc(OC(F)F)cc5)C4=O)cc3)sc2c1 (stereo not given)	u	30*	u	99*
COc1cc(F)c(S(=O)(=O)N2CCN(S(=O)(=O)c3ccc4c(c3)OCCO4)CC2)c(F)c1	x	-7	x	-5
SMILES	LASV entry inh	Cycloheximide cs	MARV entry inh	Shiga inhibitor
CN(C)/N=C/c1ccc(P(c2ccc(/C=N/N(C)C)o2)c2ccc(/C=N/N(C)C)o2)o1	u	1	u	4
COc1ccc(-n2ncc3c(NCC4CCCO4)ncnc32)cc1 (stereo not given)	u	68*	u	95*
CN(C(=O)CSc1nnc(-c2ccccc2)o1)c1c(N)n(Cc2ccccc2)c(=O)[nH]c1=O	x	-2	-3%[46.1 µM]	-6
CCCCNC(=O)COC(=O)c1cc(F)c(F)cc1Cl	9%	-2	0%	56
O=C(N/N=C\C=C\c1ccc(Br)cc1)c1ccc2c(c1)OCO2	5%[46.1 µM]	9.9*	u	23*
Cc1ccc(C(=O)Nc2cc3c(oc2=O)CCCC3=O)cc1	19%	45*	u	75*
CC(=O)N1CCN(c2ccc(Oc3ncnc4sccc34)cc2)CC1	8%	-4	2%	-21
N#Cc1cnn(-c2nc(SCc3ccccc3)nc3sc4c(c23)CCCC4)c1N	-25%	-2	-29%	-13
CCOc1cc(/C=N/NC(=O)c2ccc3c(c2)OCCO3)cc(Br)c1O	u	12*	-16%[46.1 µM]	77*
COc1ccccc1/C=C\C(=O)NCC(=O)N/N=C/c1cccc(OC)c1O	u	-1	u	-6
Cc1ccccc1Nc1nnc(SCC(=O)Nc2ccccc2[N+](=O)[O-])s1	14%	28*	19%	45*
COc1ccc(OC)c(NC(=O)c2cc(-c3ccc(Cl)s3)nc3ccccc23)c1	2%[46.1 µM]	x	1%[46.1 µM]	x
COc1cccc(Nc2c3c(nc4nncn24)CCC3)c1	-12%[46.1 µM]	x	-23%[46.1 µM]	x
COC(=O)CSc1nnc(CNC(=O)c2ccco2)n1-c1ccc(F)cc1	9%	-3	-6%	-30
O=C(CCc1ccccc1)NCc1ccc2c(c1)OCO2	25%[46.1 µM]	14*	10%[46.1 µM]	19
CCN(CC)C(=O)C(=O)Nc1ccc(Oc2ccccc2)cc1	6%	24*	17%[46.1 µM]	78*
Cc1ccc2nc(-c3ccc(N)cc3)sc2c1	u	30*	3.5µM*	11
Cc1ccc2[nH]c3c(N4CCc5ccccc5C4)ncnc3c2c1	u	15	6.3µM*	13
Cc1cc(NC(=O)c2cccc(F)c2)no1	1%	26*	13%	27
CS(=O)(=O)c1cnc(-c2cccnc2)nc1N	-8%	6	1%[46.1 µM]	36
CC(=O)Nc1ccc2cc3ccc(NC(C)=O)cc3nc2c1	x	21*	x	30
CCCc1nc2ccccc2n2c(-c3ccc(C)cc3)c3c(=O)n(C)c(=O)n(C)c3c12	-13%[46.1 µM]	x	11%[46.1 µM]	x
C[C@H](N)c1nnc(SCc2c(Cl)cccc2Cl)o1	0%	0	u	10
Cc1cc(NC(=S)Nc2ccc(C)c(Cl)c2)n[nH]1	7%	68*	-3%[46.1 µM]	133*
CCN(CC)CCOc1ccc2nc(N(C)C)sc2c1	u	27*	1%[46.1 µM]	32
SMILES	LASV entry inh	Cycloheximide cs	MARV entry inh	Shiga inhibitor
COCC(=O)n1nc(-c2ccccc2)nc1NCc1ccc(N(C)C)cc1	u	38*	20%	65*
COc1ccc(C2C(C#N)=C(N)Nc3nc4ccccc4n32)cc1 (stereo not given)	-7%	27*	-8%	26*
CN(C)c1ccc(/C=N/N2CCN(c3ccccn3)CC2)cc1	x	34*	x	91*
COc1cccc(NC(=O)C2COc3ccccc3O2)c1 (stereo not given)	x	60*	x	x
COc1ccc(NC(=O)Nc2ccc(Br)c(C)c2)cc1	-1%	11	u	31*
Cc1ccc(S(=O)(=O)/N=C(/NC(=S)Nc2cccc(C)c2)c2ccccc2)cc1	20%	54*	16%	77*
CN(c1ccc(C(=O)NCCc2ccccc2)cc1)S(C)(=O)=O	u	21*	u	68*
O=C(COC(=O)c1ccccc1O)NCCC1=CCCCC1	18%	47*	9%[14.2 µM]	90*
